# PubChem BioAssay AID504467 (National Center for Advancing Translational Sciences (NCATS), 2011)
# Hit rate of the full screen: of about 330,000 compounds, about 7,700 (2.3%) were called active. Another 26% or so got no clear call; they are omitted. The sample as a whole holds a higher share of actives than the screen did. A number with no mark means an inactive call. Calls come from the whole dose curve; as a rule, active = well fitted inhibition curve with a large enough effect; inconclusive = small, poorly fitted or top-dose-only effect, or effect the other way; inactive = flat fitted curve, though single readings scatter.
# Experiment: qHTS screen for small molecules that inhibit ELG1-dependent DNA repair in human embryonic kidney (HEK293T) cells expressing luciferase-tagged ELG1; note: nearly all actives have a fitted effect of over 55% in size
# Details: HEK293T ELG1-luciferase reporter, luminescence, 16 h, DNA damage induced by 5-fluorouridine; series mostly up to 46.1 µM; activity change, negative = inhibition: at the top concentration
# Outline: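 5-Fluorouridine DNA damage + compound/DMSO, 2,000 cells/well, 16 h, 37 °C/5% CO2. ONE-Glo, 30 min RT, luminescence. Readout = decrease in reporter signal.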
# % is set by controls: 0 for no effect and ±100 for the full control effect; potency is the fitted concentration of half-maximal effect.
SMILES,"activity change, negative = inhibition [%]",Potency
CCc1ccc(CN(C)C(=O)C2CCC(=O)N(Cc3cccc(OC)c3)C2)nc1 (stereo not given),16.9,–
CNC(=O)c1ccc(NC(=O)c2cccc(C(F)(F)F)c2)cc1,10.3,–
COc1ccc(C(C)(C)C)cc1NC(=O)CCN1C(=O)C2CCCCC2C1=O (stereo not given),4.35,–
COC(=O)c1noc(C)c1-c1ccnn1C(=O)c1ccc(Cl)cc1,3.21,–
N#Cc1ccc(Oc2cc(C(F)(F)F)nc(-c3ccccn3)n2)cc1,-1.14,–
CC(C)n1cnc2c(NCc3ccccc3)cc(OCC3CCN(C)CC3)cc21,-16.7,–
Cc1cccc(OCC(O)CN2CCN(S(=O)(=O)c3ccc(C)cc3C)CC2)c1 (stereo not given),–,11.6 µM (active)
COCCN1C(=O)C(=O)/C(=C(/O)c2ccc(S(=O)(=O)N3CCCCC3)cc2)C1c1ccc(OC)c(OC)c1 (stereo not given),6.1,–
CC(NC(=O)COC(=O)CCC(=O)c1ccc(Cl)cc1)c1ccccc1 (stereo not given),2.29,–
CCOc1ccccc1NC(=O)c1cc(S(=O)(=O)N2CCC3(CC2)OCCO3)ccc1F,-3.11,–
CC(=O)Nc1ccc(S(=O)(=O)NC(C)C(=O)OCCOc2ccc(F)cc2)cc1 (stereo not given),7.42,–
COc1ccc(-c2ccc(Nc3ccc(S(=O)(=O)N4CCCC4)cc3)nn2)cc1OC,–,23.1 µM (active)
COc1cccc(CC(=O)Nc2ccc(-c3csc(C)n3)cc2)c1,-2.46,–
O=[N+]([O-])c1ccc(N2CCN(c3ccc(O)cc3)CC2)c(Cl)c1,–,23.1 µM (active)
C=CCSc1nnc(N2C(=O)C(O)=C(C(=O)c3ccco3)C2c2ccc(F)cc2)s1 (stereo not given),-9.68,–
CC(Oc1ccc2c(-c3ccccc3)cc(=O)oc2c1)C(=O)NC(Cc1c[nH]c2ccccc12)C(=O)O (stereo not given),1.53,–
CC(C)c1ccc(Cc2nnc(NCCCO)[nH]c2=O)cc1,-0.109,–
CCC(C)Sc1nc2c(c(=O)[nH]c(=O)n2C)n1CC(O)COc1cccc2ccccc12 (stereo not given),–,8.2 µM (active)
CCCOc1ccc(C(=O)C(CCC(CNCC)C(=O)c2ccc(OCCC)cc2)CNCC)cc1 (stereo not given),–,23.1 µM (active)
O=S1(=O)CCOC[C@H](CC2CCCCC2)N1Cc1ccc(F)cc1,8.78,–

SMILES,"activity change, negative = inhibition [%]",Potency
C=CCn1c(SCC(=O)NC)nnc1C12CC3CC(CC(C3)C1)C2,-14.1,–
CCOc1ccc(CC(=O)NC2CCN(Cc3ccccc3)CC2)cc1,-9.53,–
COc1ccc(OC)c(S(=O)(=O)Nc2c(C)nn(C)c2C)c1,-6.93,–
COc1cc(/C=C2\SC(=O)NC2=O)ccc1OCc1ccc(Cl)nc1,13.8,–
O=C(CN1C(=O)NC2(CCCCCCC2)C1=O)NCc1ccc(F)cc1,-2.29,–
COc1ccc(NC(=S)NCc2cccs2)c(OC)c1,0.402,–
CCn1c(/C=C/c2ccc([N+](=O)[O-])o2)nc2ccccc2c1=O,–,16.4 µM (active)
CC1=Nn2c(nnc2-c2ccccc2)SC1,8.64,–
CCOc1ccc(N=Cc2c(O)n(-c3cccc(C)n3)c(=O)c3ccccc23)cc1,-23.9,–
COc1ccc(C(=O)NCC(=O)N/N=C/c2ccc([N+](=O)[O-])s2)cc1OC,–,8.2 µM (active)
Cc1cc(NC(=O)CSc2nnc(-c3ccco3)n2N)no1,14.5,–
COc1ccccc1-c1nnc2n1N=C(c1ccc(OC(F)F)c(OCC3CC3)c1)CS2,8.85,–
CCN(CC)c1ccc(NC(=O)CN2C(=O)NC3(CCc4ccccc43)C2=O)cc1 (stereo not given),5.28,–
COc1ccc2c(c1)C(NS(=O)(=O)OCC(Cl)(Cl)Cl)CCC2 (stereo not given),28.9,–
CCCc1cc(=O)[nH]c(SCC(=O)Nc2sc3c(c2C#N)CCCC3)n1,2.43,–
COc1ccc(N(Cc2cc3ccc(C)cc3[nH]c2=O)S(=O)(=O)c2ccccc2)cc1,-22.6,–
CCOc1ccccc1-c1cc(C(=O)N2CCOCC2)c2ccccc2n1,-25.2,–
C=CCn1c(SCC(=O)NCc2ccccc2)nnc1-c1cc(Br)ccc1O,–,13 µM (active)
CCN(CC)c1ccc(NC(=O)c2ccc(=O)[nH]c2)cc1S(=O)(=O)Nc1ccc(OC)cc1,6.95,–
COC(=O)c1ccc2c(=O)n(CCN3CCOCC3)c(SCC(=O)Nc3cccc(OC)c3)nc2c1,-4.3,–

SMILES,"activity change, negative = inhibition [%]",Potency
COc1ccc(Nc2cc(=O)oc3ccccc23)cc1,–,4.61 µM (active)
COC(=O)CNC(=O)c1cc(-c2ccncc2)nc2ccccc12,4.24,–
Cc1ccccc1Nc1nnc(C)c(=O)[nH]1,1.45,–
COc1ccc(C(=O)c2c3ccc([N+](=O)[O-])cc3[n+]([O-])n2CCCN)cc1,-19.9,–
CCOc1ccccc1Nc1nnc(SCC(=O)NCC2CCCO2)s1 (stereo not given),-7.85,–
Cc1ccc(NC(=O)CN(C)C(=O)c2ccc(Cl)c(S(=O)(=O)NCc3ccco3)c2)cc1,-3.5,–
CCOC(=O)c1c(-c2ccccc2)csc1NC(=S)NC(=O)c1ccccc1,-14,–
Cc1nnc(N/N=C/c2ccccn2)[nH]c1=O,–,0.92 µM (active)
Cn1c(-c2sccc2OCc2cccc(C(F)(F)F)c2)n[nH]c1=S,–,23.1 µM (active)
COc1ccc(CCN2CNc3c(c(=O)n(C)c(=O)n3C)C2)cc1OC,-11,–
COc1cccc(CNC(=O)CN2C(=O)NC(Cc3ccccc3)(c3ccccc3)C2=O)c1 (stereo not given),-5.01,–
Cc1ccc(S(=O)(=O)N(C)CC(=O)NCCc2c[nH]c3ccccc23)cc1,–,14.6 µM (active)
O=C(COC(=O)c1ccncc1)Nc1ccc2c(c1)OCO2,6.03,–
COc1cccc(C(=O)Nc2nnc(S(=O)(=O)N3CCCCC3)s2)c1,-4.91,–
CN(CC1CCCO1)S(=O)(=O)c1ccc(C(=O)Nc2ccc(F)cc2)cc1 (stereo not given),–,4.11 µM (active)
Cc1ccc(C(=O)O)cc1NC(=O)c1ccc(Cn2nc(C)c(Cl)c2C)o1,4.59,–
Cc1ccc2nc(SCC(=O)Nc3cccc4ccccc34)nc(=O)n2c1,12.8,–
CC(C)(C)c1ccc(SCCc2ccncc2)cc1,12.8,–
CCn1cc(C(=O)NCC2CCCO2)c(=O)c2cc(S(=O)(=O)N3CCCCC3)ccc21 (stereo not given),-15.3,–
Cc1ccc(-c2ccc(=O)n(Cc3ccc(F)cc3Cl)n2)cc1,-0.564,–
